Data on 25 molecules can be found in PubChem BioAssay AID651956 (Broad Institute, 2012).

Results with a measured potency or affinity are listed apart. Results filed as inconclusive are left out. Calls of active or inactive are those of the source.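 The calls were made as follows: active = in every test run, a fitted half-maximal concentration for signal decrease at or below twice the highest tested concentration; inconclusive = runs disagree, flat 30 to 70% decrease, or poor fit; inactive = the rest.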

This experiment is described as follows: miR-122 activators in hepatoma reporter cells, dose response, cell-based, Huh7 psiCHECK-miR122, Renilla luciferase, cherry-picked (AID 651956).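 Also: Renilla luciferase from a miR-122 sensor reporter so lower signal means miR-122 activation.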 Conditions: 48 h; series mostly up to 35 µM.
With `COc1cccc(NC(=O)Nc2ccc3c(c2)C(=O)N(C)C[C@@H](OC)[C@@H](C)CN[C@H](C)CO3)c1`, the call was inactive.

For the molecule `COc1cccc(S(=O)(=O)N(C)C[C@@H]2Oc3cc(C4=CCCCC4)ccc3S(=O)(=O)N([C@H](C)CO)C[C@@H]2C)c1`, the molecule was called inactive.

As for `COc1ccc(CNC(=O)NCCc2c[nH]c3ccccc23)cc1`, the molecule was classed as inactive.

In the case of `CNC(=O)C[C@H]1CC[C@@H]2[C@H](COc3ccc(NC(=O)NC(C)C)cc3C(=O)N2C)O1`, the call was inactive.

For `CCNC(=O)C[C@@H]1CC[C@H]2[C@@H](COc3ccc(NC(=O)c4ccc(C(F)(F)F)cc4)cc3C(=O)N2C)O1`, the call was inactive.

As to `COC(=O)C[C@H]1CC[C@H]2[C@H](COc3ccc(NC(=O)NC(C)C)cc3C(=O)N2C)O1`, the molecule was called inactive.

As to `COc1ccc(-c2oc3ncnc(NCCCN4CCOCC4)c3c2-c2ccc(OC)cc2)cc1`, the call was inactive.

For the molecule `CCCNC(=O)N1C[C@@H]2[C@H](c3ccccc31)[C@@H](CO)N2C(=O)C1CCOCC1`, the result was inactive.

As for `CCC(=O)N1[C@H](CO)[C@H]2c3ccccc3N(C(=O)CC(F)(F)F)C[C@H]21`, the result was inactive.

As for `CCNC(=O)Nc1ccc2c(c1)C(=O)N(C)[C@H]1CC[C@H](CC(=O)NCCOC)O[C@@H]1CO2`, the molecule was called inactive.

`COCC(=O)N1[C@H](CO)[C@@H](c2ccccc2)[C@H]1CNC(=O)c1ccccn1`: the call was inactive.

Turning to `COCC(=O)NC[C@H]1[C@@H](c2ccc(C3=CCCC3)cc2)[C@H](CO)N1C(=O)C1CC1`, the outcome was inactive.

In the case of `CCCC(=O)Nc1ccc2c(c1)C(=O)N(C)[C@@H]1CC[C@H](CC(=O)Nc3cn(C)nc3C)O[C@@H]1CO2`, the molecule was called inactive.

As for `C/C=C/c1ccc([C@@H]2[C@@H](CN(C(=O)COC)C(C)C)N(C(C)=O)[C@H]2CO)cc1`, the molecule was classed as inactive.

On to `C/C=C/c1ccc([C@@H]2[C@H](CO)N[C@H]2CN(CC(C)C)C(=O)c2ccccn2)cc1`, for which the call was inactive.

Turning to `CN1C(=O)c2cc(NC(=O)c3cccs3)ccc2OC[C@@H]2O[C@@H](CC(=O)O)CC[C@@H]21`, the call was inactive.

With `Cc1cc(C)n(C(=O)Cn2nc(C)c(Br)c2C)n1`, the molecule was called inactive.

Turning to `O=C(Cn1c(=O)c2ccccc2n(CC(=O)N2CCCCC2)c1=O)N1CCCCC1`, the molecule was classed as inactive.

With `C[C@@H]1CN([C@@H](C)CO)C(=O)c2cccc(NC(=O)Nc3ccc4c(c3)OCO4)c2O[C@@H]1CN(C)Cc1ccc(Oc2ccccc2)cc1`, the call was inactive.

Consider `C[C@@H]1CN([C@@H](C)CO)S(=O)(=O)c2ccc(C3=CCCCC3)cc2O[C@@H]1CN(C)C(=O)Nc1ccc2c(c1)OCO2`, for which the outcome was inactive.

As to `Cc1cc(C)cc(OCC(O)CN2CCC(CN3C(=O)c4cccc5cccc(c45)C3=O)CC2)c1` (stereo not given), the call was inactive.

Regarding `CC(C)NC(=O)N(C)C[C@H]1Oc2cc(C#C[C@H](C)O)ccc2S(=O)(=O)N([C@@H](C)CO)C[C@H]1C`, the call was inactive.

On to `COc1ccc(C#Cc2ccc3c(c2)O[C@H](CN(C)C(=O)CN2CCOCC2)[C@@H](C)CN([C@@H](C)CO)S3(=O)=O)cc1`, for which the molecule was called inactive.

Regarding `CCCNC(=O)Nc1ccc2c(c1)C(=O)N(C)[C@@H]1CC[C@H](CC(=O)NCC3CCCCC3)O[C@H]1CO2`, the call was inactive.

As for `O=C(C1CCCCC1)N1C[C@@H]2[C@H](c3ccccc31)[C@H](CO)N2Cc1ccccc1Cl`, the outcome was inactive.
